CCHFV vOTU inh – CCHFV vOTU protease inhibitors, primary screen, biochemical, Pep-AMC substrate, fluorescence; Crimean-Congo hemorrhagic fever virus L polyprotein viral ovarian tumor (vOTU) protease …; hit rate 0.55% among 370,000; inhibition, % at 11.5 µM; in the data active = inhibition above about 30%
RN4220 kill – growth inhibition of S. aureus RN4220, primary screen, OD600. hit rate 0.33% among 330,000. inhibition, % (test concentration not listed). AID 1259311, 2017. 16 h; in the data active = inhibition above about 85%
VHR inh abs – VHR1 phosphatase inhibitors, primary screen, biochemical, absorbance, uHTS. inhibition, % at 13.3 µM. AID 1654, 2009. hit rate 0.52% among 290,000. recombinant VHR phosphatase, pNPP absorbance; in the data active = inhibition above about 50%
Target sequence (P51452 whole entry, looked up): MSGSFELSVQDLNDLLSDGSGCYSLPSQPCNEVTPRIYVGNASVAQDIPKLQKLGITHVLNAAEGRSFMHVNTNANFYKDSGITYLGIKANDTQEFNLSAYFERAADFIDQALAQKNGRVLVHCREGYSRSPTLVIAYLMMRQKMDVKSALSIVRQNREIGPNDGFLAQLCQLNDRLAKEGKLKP
PriA SSB inh – inhibitors of Klebsiella pneumoniae PriA binding to SSB C-terminal tail, primary screen, biochemical, AlphaScreen; PriA–SSB C-terminal tail interaction (Klebsiella pneumoniae); hit rate 0.6% among 430,000; inhibition, % at 33 µM; AlphaScreen SSBct-PriA binding, biotinylated peptide; in the data active = inhibition mostly above about 37%, no sharp cut-off; inactive = mostly below about 20%
Sa ugtP lethal – growth inhibition of ugtP-null S. aureus, primary screen, RN4220 ugtP deletion, OD600. hit rate 0.54% among 330,000. 16 h. growth inhibition, % (test concentration not listed); in the data active = growth inhibition above about 68%
A number is an active result; i = inactive; nt = not tested or not shown; ! = repeats disagree. Shown are actives, neighbours in structure and some others; about 1.5% of the full set was active somewhere.

SMILES	CCHFV vOTU inh	RN4220 kill	VHR inh abs	PriA SSB inh	Sa ugtP lethal
COc1ccccc1CNc1ncnc2c1cnn2-c1ccccc1	i	i	i	46	i
CCn1cc(C(=O)O)c(=O)c2cc(F)c(N3CCN(S(=O)(=O)c4ccc(NC(C)=O)cc4)CC3)cc21	i	99	i	i	99
CCC1CCCCN1S(=O)(=O)c1ccc(C(=O)Nc2nnc(-c3cccs3)o2)cc1 (centres undefined)	nt	95	i	i	99
Cc1cc(=O)oc(C)c1C(=O)NCC(C)NC(=O)c1c(C)cc(=O)oc1C (centres undefined)	i	i	54	i	i
[O-][N+]1=c2ccc(Nc3ccccc3)cc2=NC12CCCCC2	i	i	i	57	i
COc1ccccc1-n1c(N)c(C(N)=O)sc1=S	i	i	52	i	i
O=C(Nc1nnc(C2CCCO2)o1)C1COc2ccccc2O1 (centres undefined)	nt	nt	nt	75	nt
COc1ccc(CCNc2nccn(-c3cccc(Cl)c3C)c2=O)cc1OC	nt	nt	nt	32	nt
CNc1sc(C(=O)c2ccc(F)cc2)c(N)c1-c1nc2ccccc2s1	i	i	i	i	i
COc1ccc(Cc2cnc(NC(=O)c3cc(C)oc3C)s2)cc1	nt	nt	nt	i	nt
O=C(NCCc1cccc(Cl)c1)C1CCC(=O)N(Cc2ccc(Cl)cc2)C1 (centres undefined)	i	i	59	i	i
c1ccc(N2CCN(c3nc(NCc4ccco4)c4ccccc4n3)CC2)cc1	i	i	i	40	i
Cc1cc(Nc2ccc(Br)cc2)c2c([N+](=O)[O-])ccc(C)c2n1	nt	nt	nt	i	nt
COc1nc(Nc2nc3ccccc3c(=O)[nH]2)nc2ccc(C)cc12	i	100	i	i	100
N#CC(C#N)=C(/C=C/c1cccs1)C1CC1	nt	nt	nt	42	nt
CCSc1nc(-c2ccccc2)nc2c1CCCC2	i	i	i	i	88
CCOC(=O)c1c(C)oc2c1c1c(c3ccccc32)OCN(Cc2ccccn2)C1	i	i	i	57	i
CC1CN(C(=O)Cn2nc(C(C)C)c3cnn(C(C)(C)C)c3c2=O)CC(C)O1 (centres undefined)	nt	nt	nt	i	nt
CC1CCN(c2nc3ccc(C(=O)NCCCN4CCCCC4)cc3s2)CC1	i	i	i	i	i
O=C(CN(c1ccc(F)cc1)S(=O)(=O)c1ccc2c(c1)OCCO2)NCc1cccnc1	i	i	i	52	i
CCCCCC(=O)N/N=C/c1ccc([N+](=O)[O-])o1	i	nt	i	nt	nt
CCc1ccc2nc(N(CCCN(C)C)C(=O)c3ccc(C(=O)c4ccccc4)cc3)sc2c1	i	i	i	47!	i
COc1ccccc1OCC#CCNC(=O)c1ccccc1Cl	nt	nt	nt	i	nt
O=C(Nc1ccc(OCC(=O)N2CCOCC2)cc1)c1ccccc1F	i	i	i	i	i
CC(C)(C)c1cc(C(=O)NN=Cc2ccc([N+](=O)[O-])s2)n[nH]1	nt	101	nt	nt	101
SMILES	CCHFV vOTU inh	RN4220 kill	VHR inh abs	PriA SSB inh	Sa ugtP lethal
O=C(Nc1nnc(C2CCCO2)o1)c1cc2ccccc2o1 (centres undefined)	nt	nt	nt	i	nt
Cc1noc(C2(NC(=O)NCCc3ccccc3)CCCCC2)n1	nt	nt	nt	i	nt
Cc1ccc2c(c1N)C(=O)c1ccccc1C2=O	i	nt	nt	i	nt
O=[N+]([O-])c1ccc(NN=Cc2cc(Br)ccc2O)nc1	i	i	nt	i	93
COc1ccc(Cl)cc1C(=O)N1CCN(c2ccc(-c3ccccc3)nn2)CC1	nt	nt	nt	i	nt
O=C1C(Nc2ccc(O)cc2)=CC(=NS(=O)(=O)c2cccs2)c2ccccc21	nt	i	nt	76	i
COc1ccc(OC)c(S(=O)(=O)N(C)CC(=O)N2CCCCC2)c1	i	i	53	i	i
Cc1ccc(N=Cc2ccc(N(C)C)cc2)cc1	i	i	i	i	i
Cc1cc(C(=O)N2CCC(Oc3ncccc3Cl)CC2)c(C)o1	nt	nt	nt	i	nt
O=C(NCCCSc1ccccc1)c1cc(Cl)ccc1O	i	93	i	i	89
COc1ccc(C)cc1NC(=O)c1nnn(Cc2ccccc2)c1-n1cccc1	nt	nt	nt	i	nt
O=C(Nc1ccc(Br)c(C(F)(F)F)c1)c1ccc(C(F)(F)F)cc1	i	101	i	i	99
Cc1nc(C(=O)N2CCC(Oc3ncccc3C#N)CC2)cs1	nt	nt	nt	i	nt
O=C1/C(=C/c2cccs2)Oc2cc(O)ccc21	nt	nt	nt	i	nt
CCOc1cc(C=O)c(Br)cc1OC1CCCC1	i	i	i	i	87
Clc1ccc(SCNc2ccccc2Cl)cc1	i	i	i	i	87.8
CC(C)(C)c1cc[n+](C2=C([O-])c3ccccc3C(=O)C2=NS(=O)(=O)c2cccs2)cc1	nt	nt	nt	i	nt
O=C(Nc1nnc(C2CCCO2)o1)C(c1ccccc1)c1ccccc1 (centres undefined)	nt	nt	nt	84	nt
COc1ccccc1-n1ncc2c(C)nnc(SCC(=O)NCc3ccccc3Cl)c21	nt	nt	nt	89!	nt
N#Cc1ccccc1S(=O)(=O)NC1CCN(c2nccs2)CC1	nt	nt	nt	i	nt
CCOC(=O)c1cc(-c2ccc(N)cc2)sc1N	i	i	i	50	i
COC(=O)c1ccc(NC(=O)Cc2csc(Nc3ccc(S(C)(=O)=O)cc3)n2)cc1	nt	nt	nt	i	nt
Cc1cc(C)n(-c2nc(-c3ccccc3)cs2)n1	i	i	i	i	i
Cc1ccc(C(=O)NNC(=S)NC(=O)COc2ccccc2)cc1	i	88	i	i	92
C=C(C)C1CC=C(C)C(=NNc2ccccc2[N+](=O)[O-])C1 (centres undefined)	nt	i	nt	41	i
SMILES	CCHFV vOTU inh	RN4220 kill	VHR inh abs	PriA SSB inh	Sa ugtP lethal
Cc1ccc2oc(=O)c3cc(C(=O)NCCCN4CCCC(C)C4)sc3c2c1 (centres undefined)	i	i	51.2	i	i
O=S(=O)(NCC1CCN(Cc2ccco2)CC1)C1CC1	nt	nt	nt	i	nt
Cc1ccc(S(=O)(=O)NN2C(=O)/C(=C\c3ccc(Cl)cc3)SC2=S)cc1	i	i	i	i	i
C[C@H](Oc1ccccc1)C(=O)NCCn1ccn2nccc12	nt	nt	nt	i	nt
CCCc1n[nH]c(=S)n1N	nt	nt	nt	i	nt
COc1cccc(NC(=S)NN=C2CC(C)(C)Oc3ccc(O)cc32)c1	nt	i	nt	39.5	i
Cc1ccc(S(=O)(=O)NC2=C(N3CCN(Cc4ccccc4)CC3)C(=O)c3ccccc3C2=O)cc1	i	i	i	i	i
Cc1cc(-c2nnc(NC(=O)CCCSc3ccc(F)cc3)o2)nn1C	nt	nt	nt	i	nt
Nc1n[nH]c(C(=O)N/N=C\c2cccs2)n1	nt	nt	nt	50	nt
COCCCNC(=O)c1cccc(S(=O)(=O)N2CC3(C)CC2CC(C)(C)C3)c1 (centres undefined)	i	nt	nt	i	nt
CN1C(=O)/C(=C/c2ccccc2F)Sc2ccc(C(=O)NCC3CCCO3)cc21 (centres undefined)	i	i	i	i	i
CCOc1ccc(C(=O)NC(=S)Nc2ccccc2N2CCCCC2)cc1[N+](=O)[O-]	i	i	i	i	i
CCOC(=O)c1ccc(-n2c(N)c(C(=O)NC3CCCCC3)sc2=S)cc1	nt	nt	nt	i	nt

Source: PubChem (several laboratories)
